A selection: hits, their analogues and other compounds. The true share with any hit is near 8.1%.
MCF10A rereplic = A quantitative high throughput screen for small molecules that induce DNA re-replication in MCF 10a normal breast cells; MCF 10A DNA re-replication, Hoechst nuclear intensity, 48 h; Potency, µM (highest dose often 46.1 µM), inactives show at the highest dose activity, positive = re-replication, actives largely listed as activators; hit rate 2.9% among 350,000; note: % of control where 0% means no effect; nearly all actives have a fitted effect of over 50% in size
KB-V1 MDR tox = qHTS assay for MDR1-selective chemotherapeutics: Primary screen using the drug-selected MDR subline cells KB-V1; KB-V1 MDR cells viability, CellTiter-Glo, 72 h; Potency, µM (top dose mostly 46.1 µM), hits mostly cytotoxic; hit rate 3.4% among 400,000; AID 1347076, 2019; note: % is set by controls: 0 for no effect and ±100 for the full control effect; nearly all actives have a fitted effect of over 60% in size
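Potencies derive from concentration-effect curves fitted to normalized luminescence (CellTiter-Glo) of KB-V1 cells treated for 72 h at 37 degrees C in phenol-red-free DMEM containing 10% FBS.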
KB-3-1 cytotox = qHTS assay for MDR1-selective chemotherapeutics: Primary screen using the parental adenocarcinoma cell KB-3-1; KB-3-1 viability, CellTiter-Glo ATP luminescence, 72 h; Potency, µM (series often up to 46.1 µM), actives largely listed as cytotoxic; hit rate 1.4% among 400,000; note: % is set by controls: 0 for no effect and ±100 for the full control effect; nearly all actives have a fitted effect of over 60% in size
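Cytotoxicity measured as CellTiter-Glo luminescence after 72 h at 37 C. Compound titrations were pinned onto drug-naive KB-3-1 parental adenocarcinoma cells grown in DMEM with 10% FBS, and normalized data fitted to concentration-response curves.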
SW480 rerep = A quantitative high throughput screen for small molecules that induce DNA re-replication in SW480 colon adenocarcinoma cells | SW480 DNA re-replication, Hoechst DNA content imaging, 48 h | Potency, µM (highest dose often 46.1 µM), for the others: at the highest dose re-replication activation, usual class: activators | hit rate 1.8% among 340,000; note: % of control where 0% means no effect; nearly all actives have a fitted effect of over 55% in size
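Per well, 250 cells were exposed to pinned compound for 48 hr. Nuclear DNA was visualised with Hoechst (40 min, 37 C) and total object intensity recorded by fluorescence scanning.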
ELG1 DNA repair = qHTS screen for small molecules that inhibit ELG1-dependent DNA repair in human embryonic kidney (HEK293T) cells expressing luciferase-tagged ELG1; HEK293T ELG1-luciferase reporter, luminescence, 16 h; DNA damage induced by 5-fluorouridine; Potency, µM (top dose mostly 46.1 µM), inactives show at the highest dose activity change, negative = inhibition, most hits filed as inhibitors; hit rate 2.3% among 330,000; note: % is set by controls: 0 for no effect and ±100 for the full control effect; nearly all actives have a fitted effect of over 55% in size
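DMSO vehicle served as the neutral condition. Each well held 2,000 cells given 5-fluorouridine plus compound; after 16 hr at 37 °C/5% CO2, ONE-Glo was added and luciferase measured 30 min later.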
Starred values were filed as active, the others as inactive; i = inactive; ? = inconclusive; . = no result shown; ! = not confirmed by another sample. Calls come from the whole dose curve; as a rule, active = well fitted curve in the direction sought with a large enough effect; inconclusive = small, poorly fitted or top-dose-only effect, or another doubt; inactive = no such curve, though single readings can be large; an effect the other way counts as inactive or inconclusive. Potency is the fitted concentration of half-maximal effect.

SMILES | MCF10A rereplic | KB-V1 MDR tox | KB-3-1 cytotox | SW480 rerep | ELG1 DNA repair
O=C(NCCCn1ccnc1)c1nn2c(C(F)(F)F)cc(-c3ccccc3)nc2c1Cl | -1% | i | i | 6.5µM* | -8%
CN1CCC23c4ccccc4NC1C21CCN(C)C3Nc2ccccc21 | -12% | i | i | -82% | .
Cc1nc(NCc2cccnc2)c2c3c(sc2n1)CCCC3 | 10% | ? | ? | -8% | -12%
O=C1N/C(=N\N=C\c2cccnc2)SC1Cc1ccc(SC(F)F)cc1 (stereo not drawn) | ? | 4.1µM* | ? | 25% | 20%
C=CCNC(=S)NNC(=O)c1cccn(Cc2ccc(Cl)c(Cl)c2)c1=O | 1% | 16µM* | ? | 24% | -27%
O=C(Nc1ccccc1Cl)c1ccc2c(=O)n3c(nc2c1)CCC3 | 6% | i | i | -5% | ?
Cc1cc(NC(=O)CCN2CC(C)OC(C)C2)ccc1Br (stereo not drawn) | 9% | i | i | 6% | 0%
CCN(CC)S(=O)(=O)c1ccc(N2CCOCC2)c(NC(=O)C23CC4CC(CC(Cl)(C4)C2)C3)c1 | ? | 23µM* | i | -27% | 9.2µM*
COc1ccc(/C=N/Nc2ncc(C(F)(F)F)cc2Cl)c(OC)c1OC | 17% | i | i | -7% | 16%
COc1ccc(N2C3=C(C(=O)CC(C)(C)C3)C(c3ccccc3OC)C3=C2CC(C)(C)CC3=O)cc1 | 16µM* | ? | i | 18µM* | ?
COc1ccc(CC(=O)Nc2cccc(S(=O)(=O)N3CCCCCC3)c2)cc1OC | -2% | 1.8µM* | 2.9µM* | 5% | -20%
Fc1ccc2c(c1)C(c1ccc(N3CCOCC3)cc1)=NNC(c1cccs1)=N2 | 24% | 10µM* | ? | 0% | ?
Cc1ccc(NC(=O)C2CCC(CNC(=O)[C@@H]3Cc4ccccc4CN3)CC2)cc1 (stereo partly drawn) | 3% | i | i | 2% | 9%
CC(=O)c1ccc(NC(=O)CSc2ccc(-c3sc(C)nc3C)nn2)cc1 | 17% | i | i | -29% | 18µM*
O=C1/C(=C/c2cccnc2)SC(=S)N1C1CCS(=O)(=O)C1 (stereo not drawn) | 15µM* | ? | ? | ? | ?
CCOC(=O)C1(C)CCN1C(=O)c1cc2ccccc2s1 (stereo not drawn) | . | i | i | . | .
Cc1ccc(C)c(OCCC(=O)Nc2cc(S(=O)(=O)N3CCCCC3)ccc2C)c1 | ? | i | i | -1% | ?
Nc1oc2ccccc2c(=O)c1-c1ccc2c(c1)OCO2 | -11% | ? | i | -1% | ?
Oc1ccc(CNc2ccccc2F)c2cccnc12 | ? | ? | 21µM*! | ? | ?
CC(C)[C@H](NC(=O)C1CC(=O)N(c2ccc(F)cc2)C1)C(=O)N1CCCCC1 (stereo partly drawn) | 1% | i | i | -4% | 29%
CCC(CC)C(=O)Nc1nnc(S(=O)(=O)N2CCCCCC2)s1 | 0% | i | i | -10% | 20%
COc1cccc(CNc2nc3cc(-c4ccc(F)cc4)sc3c(=O)n2C)c1OC | . | i | i | . | .
C[C@@H](C(=O)Nc1ccc2ccccc2c1)[C@H]1C[C@]1(C)[C@H](NP(=O)(c1ccccc1)c1ccccc1)c1ccccc1 | 21% | . | . | 23µM* | ?
CCCn1c(C)cc(C(=O)CSc2nc3nc(C)cc(C)n3n2)c1C | 8% | 6.5µM* | i | -5% | ?
CCc1cc2c(=O)n3c(nc2s1)-c1[nH]c2ccc(OC)cc2c1CC3 | ? | i | i | . | ?
COc1ccc(-c2csc(NC(=S)NC(=O)c3ccco3)n2)cc1Br | ? | ? | ? | 21% | 0%
COc1ccc(CC(=O)NNC(=S)NCC2CC2)cc1OC | 1% | ? | i | -3% | -28%
C=CCN(Cc1nc(-c2ccc(OC)cc2)no1)C(=O)c1ccc2c(c1)OCO2 | 18% | 21µM* | i | 0% | -9%
CN1CCN(C(=O)CCCN2C(=O)/C(=C/c3ccc(Cl)cc3)SC2=S)CC1 | ? | ? | ? | -3% | 18µM*
Cc1ccc(S(=O)(=O)c2cccc(S(=O)(=O)N3CCCC3)c2)cc1S(=O)(=O)N1CCCC1 | 13% | 2.6µM* | 21µM* | -1% | ?
